37 compounds from PubChem BioAssay AID1224861 (National Center for Advancing Translational Sciences (NCATS), 2016) can be followed below.

Inconclusive results are not listed. A call without a number means that no potency is given here. Activity calls are given as the source filed them. The call rests on the fitted dose curve; in most records, active means well fitted cell-killing curve with a large enough effect; inconclusive means small, poorly fitted or top-dose-only effect, or effect the other way; inactive means flat fitted curve, though single readings scatter.

This assay can be described thus: Compound cytotoxicity measured by an ATP content assay as a counter-screen for lead compounds in human astrocytes. The following applies: human astrocytes viability, ATP luminescence; series mostly up to 46.1 µM. An outline of the steps: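 Cytotoxicity expressed as percent inhibition of cell viability from ATP-dependent luminescence, read after 10 min at room temperature with 1:1 kit reagent. Compound exposure times matched the primary screens, e.g. 6, 24 or 72 h, in cultured human astrocytes.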
In general terms: Counterscreens check selectivity or assay interference.
Turning to `O=C(O)c1ccccc1NCCc1ccccc1`, the Potency entry is “inactive”.
The result for `O=C(O)Cc1ccc(-c2ccccc2)cc1` reads “inactive”; that for `C=CCCCCCCCCC(=O)O`, “inactive”; that for `CN1CC(=O)N2C(Cc3c([nH]c4ccccc34)[C@H]2c2ccc3c(c2)OCO3)C1=O` (some centres not stated), “inactive”.
The result for `Cc1ccc(O)c(-n2nc3ccccc3n2)c1` reads “inactive”; that for `Cc1ccc(C(=O)c2ccc(CC(=O)O)n2C)cc1`, “inactive”; that for `CC(=O)OC(C)OC(=O)C(C)c1ccc(-c2ccccc2)c(F)c1` (configuration not stated), “inactive”.
The result for `c1ccc2[nH]c(-c3cscn3)nc2c1` reads “inactive”; that for `COc1ccc2nc(NC(=O)Nc3ccccc3)sc2c1`, 19.5 µM (active).
With `CC(=C(CCOC(=O)C(C)C)SSC(CCOC(=O)C(C)C)=C(C)N(C=O)Cc1cnc(C)nc1N)N(C=O)Cc1cnc(C)nc1N`, the Potency result is “inactive”.
As to `O=C(Nc1ncc([N+](=O)[O-])s1)c1cccs1`, the Potency result was “inactive”.
The result for `O=C(Nc1ccc(C(=O)O)c(O)c1)c1ccccc1` reads “inactive”; that for `COCCn1c2c([n+](Cc3cnccn3)c1C)C(=O)c1ccccc1C2=O`, 0.138 µM (active); that for `CCCCCCCCCCCC(=O)[O][Sn]([CH2]CCC)([CH2]CCC)[O]C(=O)CCCCCCCCCCC`, “inactive”.
The result for `O=c1c2ccccc2nc2n1CCc1c-2[nH]c2ccccc12` reads “inactive”; that for `COc1ccc(CC2=NN3C([C@@H](CCc4ccccc4)[C@@H](C)O)=NC(C)C3C(=O)N2)cc1OC` (some centres not stated), “inactive”; that for `CO[C@H]1C(=O)[C@]2(C)[C@@H](OC)C[C@H]3OC[C@@]3(OC(C)=O)[C@H]2[C@H](OC(=O)c2ccccc2)[C@]2(O)C[C@H](OC(=O)[C@H](O)[C@@H](NC(=O)OC(C)(C)C)c3ccccc3)C(C)=C1C2(C)C`, “inactive”.
Then `CC(=NNC(=S)N1CCC1)c1ccccn1`, with 17.3 µM (active); and `O=C(O)[C@@H](c1ccc(OCc2ccc3ccccc3n2)cc1)C1CCCC1`, with “inactive”; and `CC(O)=C(C#N)C(=O)Nc1ccc(C(F)(F)F)cc1`, with 6.9 µM (active).
As for `O=C(/C=C/c1ccccc1)NCCO`, the Potency entry is “inactive”.
For `O=C(O)c1cc([N+](=O)[O-])ccc1NCCCc1ccccc1`, the Potency result is “inactive”.
As to `Cc1nc(N)sc1-c1ccnc(Nc2ccc(N3CCOCC3)cc2)n1`, the Potency result was “inactive”.
For the compound `Nc1cc(C(F)(F)F)ccc1S`, the Potency entry is “inactive”.
On to `OCc1ccc(-c2ccc(-c3ccc(CO)s3)o2)s1`, for which the Potency was 21.8 µM (active).
Then `Cc1cccc(/C=C/c2ccccc2)n1`, with “inactive”; and `Cc1cc(O)c2c(c1)C(=O)c1cc(O)cc(O)c1C2=O`, with “inactive”.
As to `O=C(O)c1ccccc1Nc1cccc(C(F)(F)F)c1`, the Potency entry was “inactive”.
`O=S(=O)(O)CCSSCCS(=O)(=O)O`: the Potency result is “inactive”.
Then `O=C(Oc1ccccc1)c1cccc(C(=O)Oc2ccccc2)c1`, with “inactive”.
Regarding `CN(C)c1cc(NC(=O)CNC(C)(C)C)c(O)c2c1C[C@@H]1C[C@H]3[C@H](N(C)C)C(=O)C(C(N)=O)=C(O)[C@@]3(O)C(=O)C1=C2O`, the Potency result is “inactive”.
With `C[C@@H]1CCN(C(=O)CC#N)C[C@H]1N(C)c1ncnc2[nH]ccc12`, the Potency entry was “inactive”.
The result for `N#CC1(c2ccc(NC(=O)c3cccnc3NCc3ccncc3)cc2)CCCC1` reads “inactive”; that for `CCOC1OC(=O)C[C@H]1NC(=O)[C@@H]1CCCN1C(=O)[C@@H](NC(=O)c1ccc(N)c(Cl)c1)C(C)(C)C` (some centres not stated), “inactive”.
With `c1ccc(CCNc2nc(-c3ccccc3)cs2)cc1`, the Potency entry is “inactive”.
With `O=c1[nH]nc(Sc2ncc([N+](=O)[O-])s2)n1-c1ccc2c(c1)OCCO2`, the Potency is 1.23 µM (active).
The result for `Cc1ccc(O)c(N=Nc2ccccc2)n1` reads 4.35 µM (active).
